Assay results published in PubChem BioAssay AID1508600 (Functional Genomics Laboratory (NCATS/FGL), 2020).
The campaign covered roughly 53,000 sequences. About 3,700 (7%) were called active. The sample as a whole holds a higher share of actives than the screen did. Values without a mark were called inactive.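 Rule for the calls: active = gene knockdowns whose robust z-score for IL-1 alpha signal is at least 2 or at most -2, so actives lie on both sides; inactive = the rest.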

Test: Components of the Cytosolic LPS Sensing Pathway: Gene Identification via Genome-wide siRNA Screen;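 note: robust z of the log signal after scaling to non-targeting control siRNA wells of the plate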
Conditions: RAW264.7 macrophages, IL-1a HTRF, actives lie on both sides, screened at 100 nM (by protocol), cells primed 5 h with Pam3CSK4 first
Method in brief: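 Using IL-1a HTRF as read-out, the screen measured release from RAW264.7 cells after 48h siRNA knockdown (100 nM), 5 h Pam3CSK4 priming and 24 h cytosolic LipidA. Values were expressed relative to negative-control wells as robust z-scores.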

Sequence	z-score
CCACUAAGGUUUGAAGAAGTT against Nes	1.21
GCUGUGUGACCAGCUGUUGTT against Krtap9-1	0.44
GGACCUAAAGAAUUCAUCGTT against Unc79	0.109
GGAGAAACAUCAAUUGCACTT against Thbs2	-0.0207
GGUAUGGAUGAAGAACUAGTT against Pdhb	1.62
GGACUCAUUGACUUCAUCATT against Atg12	-1.8
GGACUUCUUCGAUUGUUCUTT against Chchd1	0.475
UUGUUAUAGCACUUCCAAATT against Vwa3b	2.12 (active)
GGAAAACAGCUUUGAUUGGTT against Tmem232	0.868
GGAUAACAGAGAUUUCUCCTT against Il15ra	0.0534
GCUGAUCGCUUUGAUUCGATT against Fkbp11	-0.495
GGAGAACAUUCAGGUGACATT against Pdgfd	-0.625
CCUCACGGCCUUAUAUCUCTT against Fmod	-1.8
GCCACCAGUGAAUAAUACATT against Hyal6	0.459
GCUCUCCUUGAUCGAGAGATT against Spryd7	-2.65 (active)
GGAAAAAGAGGCCAAAAAGTT against Arid4a	-0.221
CCCUCUGUGGUUAAAGACUTT against Tctex1d2	-2.88 (active)
GCAGGUGAAAGUGCAGAUCTT against Timm13	3.35 (active)
GGAGGAUCUUGAGUUGGAGTT against Nupr1l	2.32 (active)
GCCGCAUUGAGUACAUGGUTT against Ap1m1	1.9
GGUGUUUGGGAAAGGUCUGTT against Trpm1	-1.33
CGGUGAUAACAGACAUUAATT against Aldh8a1	-0.561

Sequence	z-score
CCUACGAGGAUACUUACAATT against Kif18b	2.81 (active)
GGGUCCUUUUUCACAUGGUTT against Asph	2.82 (active)
CCGUAUUGUCACUUGUGGGTT against Arpc1a	0.479
GCUCAACCUAACUUUGUGGTT against Ccdc3	0.421
GCUACUAUUGUGUUCUGAATT against Drd1	2.24 (active)
GGAGGACAUGGACACAGUCTT against Slc39a7	-0.805
GGAUGUCUAGUUAUACAUUTT against Mbd3l1	1.21
GCCAAUUUGAAUGGGAUGUTT against Magohb	-2.25 (active)
GAUAUGUGUACACUUCUGCTT against Vmn1r218	-2.08 (active)
GGAAAAGAAGACAUUUCUCTT against Osbpl8	-0.565
AAAGCGCAUUCACAAAAAUTT against Olfr1453	0.197
GCUGUAAGCCAAUUAACAUTT against Emp1	1.06
GCAGUGCGAUUGCUUACAGTT against Tube1	1.07
GGUCACACUUUCUUUGGAATT against Tcf25	0.775
GGAGAAGGAGCAGAUUAAATT against Krt8	2.07 (active)
CGACUAAGGAUGAAAAGCATT against Apbb1ip	-3.04 (active)
GCUAUGUAACACACCGCUGTT against Ticam1	-1.24
GCCUUGGUCCUUAAAUAUATT against Slc7a2	-0.414
GGCCUUAGAACAAGGAAUATT against Cdk7	-0.769
GGGUGAAAGAAAGAAAGAATT against Plp1	-0.883
GGAAUGCUGAAGUAAAAAATT against Olfr1259	-0.808
CCUAGUUUGGUGAUGAUGUTT against Atg10	-0.262

Sequence	z-score
GCCAGGAUCCAUCAAUUCCTT against Olfr376	-1.84
GGGUUUAUGUUGCCGACUCTT against Setd7	2.04 (active)
GGCUGAAUGUCGCUUAGAGTT against 9030612E09Rik	-0.875
GGAUAUCUCGGGUUGAAUUTT against Aurka	-1.38
GCACACAUCAAGAAACUUGTT against Mxi1	0.963
GGGAAGCUGAUUAUACAUUTT against Serpinf1	3.22 (active)
GGAAAACCUUGGACAGGAGTT against Olfr876	-0.267
GCAAUGUUCUCCGUAAACATT against Acss2	1.15
GGGAUCUAAAGGCUGAAAATT against Mark4	-0.291
CGAAAAAAAUCCAAGUCAATT against Akap12	-0.28
GGCAAACAUUUCAAAUACATT against Tgm4	2.12 (active)
GGAGCUUGCCAUAUUCCUCTT against Leprotl1	0.915
GCUACUCCUUAGAACACGGTT against Spry1	0.839
GCUCAUGCAUGGCUGUACATT against Gbp9	0.603
GGGCCAGCAUGUUAUCUGUTT against Kat8	-0.8
GGACUUUAAUCACAGACAATT against Fem1b	-1.73
GCAGCUACUACACCAACCATT against Dlx2	-2.46 (active)
GCUGAUGUUAAAUUCGCAGTT against Serpinb3b	1.33
GGUGUUGAGUUCAAGUCUATT against Dennd11	-0.468
GCCUAUCCGACAACUUAGUTT against Slc25a17	0.136
GCAAGACGCACUGUUACUGTT against Fam214a	0.196
CGUUUGACCAAAACAGAAUTT against Fbxw10	0.709

Sequence	z-score
GGAAGAUCCGCUUCAACGUTT against Mab21l4	1.2
CCUGCUCAGGACGACUUUUTT against Defa20	-1.63
GCCUUUGGAAGUUCAGAACTT against Rnf216	-1.07
GGAGAUCUCAGAGAGUGAGTT against Atn1	-2.52 (active)
GCAUCUCUCUAAUAGCCUUTT against Nop16	1.24
CCGCACAAGAGGUAGAUACTT against Ddx5	-2.56 (active)
GCCACUCUUUAAGAAUCUATT against Abcf1	-0.552
GGUGUCAGAAGCAGUGUAUTT against Treml1	0.459
GCACAAUUAUGAGAGUGCATT against Grin1	-0.91
GCCAUUGGGUGUAACAUUUTT against Mpp6	3.35 (active)
CCGAUUUUGUGGCCUCAUGTT against Emg1	-0.578
CCUUUAGGUACCACGAGUGTT against Large2	-0.965
GCUCCACCGAGAAAUUACUTT against Magt1	1.63
CGAAAAUACGUCAAAGCUCTT against Abca8b	-0.656
GGAGUUUGUAUCAAACUUATT against Zcchc8	0.0121
GGUGAAGAAGAGUCUCAAATT against Mrnip	1.6
GCGUGCAGCCCUCAAUGAATT against Ppp2r5b	0.84
GCUUCGGAAUCGGUUACCATT against Alg2	-1.28
AGGCACGUCUGAUUGCAUGTT against LOC432823	0.578
CGGAGGUGGCUAUAAAAAUTT against Sik2	0.0967
GGAGCGUACCAUGAUCGAUTT against Parvb	-2.17 (active)
GGCUGGUUGGAAGGAAAAUTT against Ints6l	2.1 (active)

Sequence	z-score
GGAGAACACCAAAAAGGGCTT against Uncx	-1.26
GCAUCGACAACCUCUCUAGTT against Hba-x	3.15 (active)
GGAGAUCUCCUCAGCCACATT against Gemin4	-2.14 (active)
GGAGAUGUUGGACUUCAUGTT against Nxnl2	-2.42 (active)
GGCAUUGAUCACUGACAGCTT against 9530077C05Rik	0.827
GGUCUUAGAUAAUGUUAGATT against Gpr26	0.718
GGACCAACGUGCAGAAAUGTT against Metrn	-0.702
GCGUGGAUAGUUUCACAGCTT against Fbp1	-0.142
GGCUUAAGGACAAGAAGAUTT against Gsn	-0.747
CCAUGCUGAUUGCUCCGACTT against Cass4	1.46
CUCACAAGUCAAAGCCUACTT against Zfp182	0.121
GGAUUUAGCUAAGAGAGGGTT against Zmat3	-0.125
GGAGACUCCUAAGAAGCAGTT against Cc2d1a	0.445
GGAAGAACAGAGGCAGAAGTT against Trpv3	-0.629
GGACUUAUGGCAUUAGAAUTT against Nup88	-1.17
GUUCCACUACUUCUGCUCCTT against Olfr583	0.41
GCCUGAAGAGAGUCUUAUCTT against Bnip5	1.09
CGAUGCUGACUGAGAUCAUTT against Rad23a	1.39
GCUCAUGUCUUAUUUGGAUTT against Klhl15	-0.393
CGUGUUCAGCGUAGAAACUTT against Ttll1	0.283
